# Assay outcomes: PubChem BioAssay, The Scripps Research Institute Molecular Screening Center
# DAX1 inh-1: DAX1 (NR0B1) inhibition, primary screen; inhibition, % at 6.8 µM; HEK293T StAR-luciferase reporter, SF-1/DAX-1 repression relief; AID 652010; 370,000 tested, 1.1% active;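 active = inhibition above the mean over all tested compounds plus 3 SD, cut at about 3.6% in these data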;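 note: higher inhibition means more luminescence from relief of DAX-1 repression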
# ssDAF-12 act: activates DAF-12 receptor from parasite S. stercoralis; HEK293 ssDAF-12/GRIP1 lit1-tk-luc reporter, luminescence; % of 3 µM dafachronic acid response; 370,000 tested, 1% active; AID 652126; activation, % at 6.8 µM;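 active = activation above the mean over all tested compounds plus 3 SD, cut at about 0.9% in these data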
# hgDAF-12 ag: agonists of H. glycines DAF-12 nuclear receptor | AID 687014 | HEK293 GAL4-hgDAF12 UAS-luciferase reporter, agonist luminescence; normalized to butyrate control | 370,000 tested, 1.8% active | activation, % at 6.8 µM;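 active = activation above a cutoff set at the mean of all screened compounds plus 3 SD, cut at about 10% in these data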
# hcDAF12 agonist: activators of H. contortus DAF-12 nuclear receptor. HEK293 hcDAF-12 lit1-tk-luc reporter, luminescence; 0% DMSO, 100% Δ7-dafachronic acid. activation, % at 6.8 µM. 370,000 tested, 1.4% active;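 active = activation above the mean of all tested compounds plus 3 SD, cut at about 5.5% in these data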
# DAX1 inh-2: NR0B1 (DAX1) inhibition | HEK293 Gal4-DAX1 luciferase reporter, luminescence | AID 504766 | 340,000 tested, 0.99% active | inhibition, % at 6.75 µM;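 active = inhibition above the mean over all tested compounds plus 3 SD, cut at about 4.2% in these data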;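 note: inhibition shows as a rise in luminescence from relieved DAX1 repression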
# Target sequence (P51843 207-470 limits assumed): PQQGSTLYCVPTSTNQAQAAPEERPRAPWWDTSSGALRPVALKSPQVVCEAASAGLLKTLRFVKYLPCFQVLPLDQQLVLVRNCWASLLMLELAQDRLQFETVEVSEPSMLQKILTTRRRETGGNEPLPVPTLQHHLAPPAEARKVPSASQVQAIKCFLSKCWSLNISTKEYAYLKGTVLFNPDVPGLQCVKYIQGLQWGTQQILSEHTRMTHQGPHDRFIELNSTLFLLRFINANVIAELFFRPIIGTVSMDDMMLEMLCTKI
# DAX1 conf: confirmation of human DAX1 (NR0B1) inhibitors; shares compounds with DAX1 inh-1; HEK293T StAR-promoter luciferase reporter, SF-1/DAX-1 repression; inhibition, % at 6.8 µM; 2,400 tested, 87% active;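 active = inhibition above the average of every tested compound plus 3 SD, cut at about 3.8% in these data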;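 note: active compounds raise luminescence by relieving repression of the StAR reporter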
# SF1 mutant ctr: nonselective inhibitor or artifact in SF-1 mutant DAX1 counter-screen | shares compounds with DAX1 inh-1 | HEK293 StAR-luciferase, SF-1 AF2 mutant, luminescence | inhibition, % at 6.8 µM | 2,400 tested, 78% active | AID 652136;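 active = inhibition above the mean of all tested compounds plus 3 SD, cut at about 3% in these data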
# Hits are given with their value; 0 = inactive; - = not tested or not shown. Shown are actives, neighbours in structure and some others; about 4.1% of the full set was active somewhere.
SMILES,DAX1 inh-1,ssDAF-12 act,hgDAF-12 ag,hcDAF12 agonist,DAX1 inh-2,DAX1 conf,SF1 mutant ctr
Cc1ccc(Cl)cc1NC(=O)OCCN(C)C(=O)Nc1cc(Cl)ccc1C,0,0,0,0,-,-,-
COc1ccc(Cc2c(-c3cccc(Br)c3)nc3ccc(Br)cn23)c(C)c1,5.1,0,0,0,-,0,3.5
O=C(N[C@H]1/C=C\[C@@H](O)CCCC1)OCc1ccccc1,7.6,0,11.0,0,0,10.6,9.1
C[C@H](NS(=O)(=O)c1ccc(Cl)cc1)C(=O)OCC(=O)Nc1cc(S(=O)(=O)N2CCOCC2)ccc1Cl,7.7,0,0,0,0,0,0
Cc1ccccc1Cn1cc(COC(=O)NCCc2c[nH]c3ccccc23)nn1,0,0,0,0,-,-,-
O=C(NC(=S)NCc1cccnc1)c1cc2ccccc2o1,0,0,0,0,0,-,-
Brc1ccc(-c2nc(-c3ccncc3)no2)o1,0,0,0,0,0,-,-
CC(=S)/C=C1\Sc2ccccc2N1C,0,0,0,0,0,-,-
COc1ccccc1NC(=O)CSCC(N)=O,0,0,0,0,0,-,-
c1ccc2nc(NN=C3CCCCC3)ccc2c1,4.5,1.8,0,6.7,0,7.4,3.1
Cc1ccc(NC(=O)CCCNC(=O)c2ccc(Cl)cc2)c(O)c1,5.3,0,0,6.4,0,4.1,3.7
CC1CC(C)CN(C(=O)C2CCN(c3cncnc3)CC2)C1 (stereo unspecified),0,0,0,0,-,-,-
Cn1c2ccccc2c2cc([N+](=O)[O-])ccc21,0,0,0,0,0,-,-
S=C(Nc1nc2c(s1)CCCC2)NC1CC1,5.3,0,0,0,0,6.4,4.3
COc1ccc(Cl)cc1C(=O)NNC(=O)COC(=O)c1cccs1,6.4,0,0,0,0,0,0
Cn1c(C(=O)Nc2ccc3c(c2)OCO3)cc2c(=O)n(C)c3ccccc3c21,0,0,0,0,0,-,-
COc1ccc(NC(=O)c2sc3nc(C)cc(C)c3c2N)cc1,0,0,0,0,0,-,-
Fc1cccc(Cc2c(-c3ccccc3)nc3ccc(Cl)cn23)c1,4.6,0,0,0,-,0,0
Cc1cc(N)n2ncc(-c3cccc(Br)c3)c2n1,4.9,0,0,0,0,7.0,3.7
O=C(NCCOc1ccc(Cl)cc1)c1ccc2c(c1)OCCO2,5.8,0,0,0,0,7.5,5.4
COP(=O)(O)C[C@@H]1CCc2cc(C)cc([C@H](CC(C)C)NC(=O)OCc3ccccc3)c2O1,0,0,0,0,-,-,-
COC(=O)c1c(-c2cccnc2)csc1NC(=O)c1ccc2c(c1)OCO2,8.2,0,0,0,0,12,6.8
Cc1cnc(C(=O)N(c2ccccc2)C(c2ccccc2)c2nc3ccccc3[nH]2)cn1 (stereo unspecified),6.0,0,0,0,-,5.0,3.7
CCOC(=O)c1sc(NC(=O)c2cc3ccccc3o2)nc1C,0,0,0,0,0,-,-
COc1ccccc1C(=O)NC(=S)NNC(=O)c1sc2ccccc2c1Cl,0,0,0,0,0,-,-
SMILES,DAX1 inh-1,ssDAF-12 act,hgDAF-12 ag,hcDAF12 agonist,DAX1 inh-2,DAX1 conf,SF1 mutant ctr
COc1ccc(S(=O)(=O)N2CCC(c3nc4ccccc4[nH]3)CC2)cc1,0,0,0,0,0,-,-
CC(C)=CC(=O)Nc1ccc2c(c1)OCO2,6.1,0,0,0,0,12.2,7.7
O=C(c1ccc(C#Cc2ccccc2)cc1)N1CCC(O)CC1,4.9,0,11.5,0,-,7.2,4.1
Cc1ccc(OCC(=O)Nc2ccon2)c([N+](=O)[O-])c1,5.3,0,0,0,0,6.5,3.7
COc1ccc(C2CC(=O)C(c3cccc(C)c3)=CN2Cc2ccccc2)cc1 (stereo unspecified),0,0,0,0,-,-,-
Cc1cc(N/C(=C\C(=O)c2ccccc2)c2ccccc2)ccc1Br,0,0,0,0,-,-,-
Cn1ncc(Br)c1C(=O)N1CCc2ccccc21,0,0,0,0,0,-,-
CN(N=Cc1ccc2c(c1)OCO2)C(=O)c1ccccc1N,0,0,0,0,-,-,-
Fc1ccc(-c2nnc(-c3ccc(Cl)cc3Cl)o2)cc1,5.3,0,12,0,0,8.3,3.6
CCOC(=O)c1c(C)[nH]c(C(=O)OCc2ccccc2)c1C,15,1.9,12,0,0,12,5.5
O=C(CSc1nc2ccccc2[nH]1)NN=Cc1ccccc1C(=O)O,5.5,0,0,5.9,-,12.0,7.8
Cc1cc(C(=O)CSc2nnc(N)s2)c(C)n1C1CC1,5.6,0,0,0,0,4.1,0
Cc1ccc(NC(=O)OC2CC3CC2[C@H]2CCCCN2[C@H]3C)cc1 (stereo partly specified),0,0,0,0,-,-,-
COc1cc(N2CCC(O)CC2)ccc1Nc1nnc(Cl)c(Nc2ccccc2S(C)(=O)=O)n1,-,-,-,-,0,-,-
Cc1ccc(-c2nc3cc(C)c(Br)c(C)n3c2Cc2cccc(F)c2)cc1,5.7,1.9,13,6.2,-,6.2,5.3
COc1cccc(/C=C/C(=O)NNC(=O)c2ccccc2)c1OC,5.2,0,0,0,0,5.1,0
Cc1cc(Nc2ccc(Cl)c(C(F)(F)F)c2)cc(=O)n1-c1ccc(Cl)c(C(F)(F)F)c1,0,0,0,0,-,-,-
Cc1cnc(NC(=O)CCCNC(=O)c2ccc(Cl)cc2)s1,5.5,0,0,0,0,0,3.2
COc1cc(C=C2C(=O)c3ccccc3C2=O)cc(OC)c1OC,0,0,0,0,0,-,-
CCN(C(=O)CSc1ncccn1)c1c(N)n(Cc2ccccc2)c(=O)[nH]c1=O,4.7,0,0,0,0,0,0
COC(=O)[C@]12C[C@H](CC(=O)N3CCN(C(=O)C4CC4)CC3)C(=O)N(Cc3ccccc3)C1=C[C@H](COCc1ccccc1)O[C@@H]2C,0,0,0,0,-,-,-
CCOC(=O)c1c(C)[nH]c(C(=O)NNC(=O)c2ccccc2F)c1C,5.1,0,0,0,0,8.3,6.5
Clc1ccc2nc(CSc3nnc4ccccn34)cn2c1,5.1,0,0,5.6,0,14,8.8
COC(=O)c1cc(-c2ccccc2)c(=O)n2c1CCC2,0,0,0,0,-,-,-
COC(=O)c1cc2c(c3c4cc(F)ccc4n(S(=O)(=O)c4cccc(C)c4)c13)C(=O)N(c1ccc(OC)cc1)C2,0,0,0,0,-,-,-
O=C(CCNC(=O)N1CC(=O)Nc2ccccc21)NCc1ccc(F)cc1,6.0,0,0,0,0,5.3,3.3
COC(=O)CSc1nnc(-c2ccc(NS(=O)(=O)c3ccc(C(C)(C)C)cc3)cc2)o1,0,0,0,0,-,-,-
